Where a name gives a salt, the structure may show the parent alone. ± gives the standard deviation.
System: Danio rerio Tg(wt1b:EGFP) embryo, pronephros
Assay: glomerular separation, fold change vs DMSO control; higher = glomeruli further apart (abnormal)
Conditions: 25 µM; exposure: 24-48 hpf
In short: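 Distances and angles describing the pronephros were computed by a Fiji macro from 16 reference points set manually on maximum projections of dorsal images. These images came from dechorionated Tg(wt1b:EGFP) zebrafish embryos held in agarose-filled 96-well plates after exposure to 25 μM compound in 0.5% DMSO, in HEPES-buffered E3 with 0.003% PTU, from 24 to 48 hpf at 28.5°C. Any value more than 2 SD from the feature mean was excluded. Features are stated as fold change relative to the mean of same-day DMSO-treated embryos.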

SMILES | glomerular separation
OCCOCCN1CCN(C(c2ccccc2)c2ccc(Cl)cc2)CC1 (stereo not given) [Hydroxyzine dihydrochloride] | 0.754 ± 0.2
O=C(O)CCC(=O)c1ccc(-c2ccccc2)cc1 [Fenbufen] | 6.73 ± 2.4
CC(=O)OCC(=O)[C@@]1(OC(C)=O)[C@@H](C)C[C@H]2[C@@H]3C[C@H](F)C4=CC(=O)C=C[C@]4(C)[C@@]3(F)[C@@H](O)C[C@@]21C [Diflorasone Diacetate] | 1.52 ± 0.52
CN(Cc1cnc2nc(N)nc(N)c2n1)c1ccc(C(=O)N[C@@H](CCC(=O)O)C(=O)O)cc1 [Methotrexate] | 1.19 ± 0.59
CCCCNC(=O)NS(=O)(=O)c1ccc(C)cc1 [Tolbutamide] | 1.01 ± 0.53
CC(=O)O[C@]1(C(C)=O)CC[C@H]2[C@@H]3C=C(Cl)C4=CC(=O)CC[C@]4(C)[C@H]3CC[C@@]21C [Chlormadinone acetate] | 1.26 ± 0.62
CC(C)C(=O)Nc1ccc([N+](=O)[O-])c(C(F)(F)F)c1 [Flutamide] | 1.54 ± 1.1
Cn1c(=O)c2c(ncn2CC(=O)O)n(C)c1=O [Acefylline] | 1.12 ± 0.41
CN(C)CCC[C@@]1(c2ccc(F)cc2)OCc2cc(C#N)ccc21 [Escitalopram oxalate] | 1.13 ± 0.38
Cc1cccc(C)c1NC(=O)C1CCCCN1C (stereo not given) [Mepivacaine hydrochloride] | 0.751 ± 0.32
Cc1cc(NS(=O)(=O)c2ccc(N)cc2)no1 [Sulfamethoxazole] | 0.872 ± 0.23
CO[C@@]1(NC(=O)CSCC#N)C(=O)N2C(C(=O)O)=C(CSc3nnnn3C)CS[C@@H]21 [Cefmetazole sodium salt] | 0.79 ± 0.16
CC1(C)O[C@@H]2[C@@H](CO[C@@]3(COS(N)(=O)=O)OC(C)(C)O[C@@H]23)O1 [Topiramate] | 1.18 ± 0.51
Cc1cccc(N(C)C(=S)Oc2ccc3ccccc3c2)c1 [Tolnaftate] | 2.28 ± 1.3
CCCCC(=O)N(Cc1ccc(-c2ccccc2-c2nnn[nH]2)cc1)[C@H](C(=O)O)C(C)C [Valsartan] | 0.756 ± 0.22
Cc1cc(-c2ccccc2)nnc1NCCN1CCOCC1 [Minaprine dihydrochloride] | 1.13 ± 0.95
Nc1nc(=O)[nH]cc1F [Flucytosine] | 0.784 ± 0.38
CN1CCOC(c2ccccc2)c2ccccc2C1 (stereo not given) [Nefopam hydrochloride] | 0.828 ± 0.19
Nc1ccn([C@@H]2O[C@H](CO)[C@@H](O)C2(F)F)c(=O)n1 [Gemcitabine] | 0.851 ± 0.34
Clc1ccc(CCC(Cn2ccnc2)Sc2c(Cl)cccc2Cl)cc1 (stereo not given) [Butoconazole nitrate] | 2.43 ± 1.2

SMILES | glomerular separation
COc1ccc(CN2CCN(C(c3ccc(F)cc3)c3ccc(F)cc3)CC2)c(OC)c1OC [Lomerizine hydrochloride] | 0.888 ± 0.33
CCCCOc1ccc(OCCCN2CCOCC2)cc1 [Pramoxine hydrochloride] | 0.962 ± 0.26
C[C@H](N)[C@H](O)c1cccc(O)c1 [Metaraminol bitartrate] | 0.797 ± 0.44
CCN(CC)CCN[C@@H](C(=O)OCCC(C)C)c1ccccc1 [Camylofine chlorhydrate] | 0.973 ± 0.34
C[C@]12CC[C@@H]3c4ccc(O)cc4CC[C@H]3[C@@H]1CCC2=O [Estrone] | 0.922 ± 0.35
CC(C)Cn1cnc2c(N)nc3ccccc3c21 [Imiquimod] | 0.76 ± 0.31
NCCc1c[nH]cn1 [Histamine dihydrochloride] | 1.1 ± 0.25
CN(Cc1cc(Br)cc(Br)c1N)C1CCCCC1 [Bromhexine hydrochloride] | 0.612 ± 0.2
c1ccc(CN(CC2=NCCN2)c2ccccc2)cc1 [Antazoline hydrochloride] | 1.08 ± 0.41
N#Cc1ccc(C(c2ccc(C#N)cc2)n2cncn2)cc1 [Letrozole] | 1.1 ± 0.4
C=CC[N@@+]12CC[C@@]34c5ccccc5N5/C=C6/[C@H]7C[C@H]8[C@@]9(CC[N@@+]8(CC=C)C/C7=C/CO)c7ccccc7N(/C=C(/[C@@H](C[C@@H]31)/C(=C\CO)C2)[C@H]54)[C@@H]69 [Alcuronium chloride] | 1.23 ± 0.57
Cc1ccccc1N1C(=O)c2cc(S(N)(=O)=O)c(Cl)cc2NC1C (stereo not given) [Metolazone] | 0.86 ± 0.34
NC(=O)c1cnccn1 [Pyrazinamide] | 0.862 ± 0.21
OCc1cc(C(O)CNCCCCCCOCCCCc2ccccc2)ccc1O (stereo not given) [Salmeterol] | 5.53 ± 1.4
CN(C)c1ccc(O)c2c1C[C@H]1C[C@H]3[C@H](N(C)C)C(O)=C(C(N)=O)C(=O)[C@@]3(O)C(O)=C1C2=O [Minocycline hydrochloride] | 1.02 ± 0.2
Nc1nc2c(ncn2COCCO)c(=O)[nH]1 [Acyclovir] | 1.05 ± 0.49
CCCCNc1ccc(C(=O)OCCN(C)C)cc1 | 1.01 ± 0.33
CCCN(CCC)S(=O)(=O)c1ccc(C(=O)O)cc1 [Probenecid] | 1.41 ± 0.61
CC(CNC1CCCCC1)OC(=O)c1ccccc1 (stereo not given) [Hexylcaine hydrochloride] | 0.859 ± 0.46
O=C(CCCN1CCN(c2ccccn2)CC1)c1ccc(F)cc1 [Azaperone] | 1.11 ± 0.43
